# Screens as filed in PubChem BioAssay.
# KCNQ2 enhance: potentiators of rat KCNQ2 potassium channel. B-score at 10 µM. O88943. 0.54% of 310,000 active. CHO-K1 KCNQ2, FluxOR thallium flux fluorescence; stronger effect = higher value;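 active means fluorescence ratio B-score at least 3 SD of library B-scores, with initial fluorescence B-score within 3 of them, cut at about 5.3 in these data; same plate scores as AID 2156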;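 further: B-score of peak minus minimum over baseline fluorescence ratio after K+ and Tl+ stimulus; positive B-score means potentiation of KCNQ2 with more thallium influx and brighter signal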
# KCNQ2 inh: KCNQ2 (rat) channel inhibition | B-score at 10 µM | AID 2156 | O88943 | 1.1% of 310,000 active | CHO-K1 KCNQ2, FluxOR thallium flux, 20 min; stronger effect = lower value;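 active means fluorescence ratio B-score at most minus 3 library SDs, with starting brightness B-score within 2 library SDs, cut at about -5.5 in these data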
# KCNQ2 block conf: confirmation of rat KCNQ2 potassium channel inhibitors; 57% of 1,000 active; activity change, negative = inhibition, % at 10 µM; KCNQ2-expressing cells, thallium flux, inhibition; stronger effect = lower value; AID 493025; shares compounds with KCNQ2 inh;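 further: 0% = vehicle wells and values are ratio percent relative to vehicle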
# KCNQ1 spec: KCNQ2 inhibitor that also affects human KCNQ1 channel; shares compounds with KCNQ2 inh; KCNQ1-expressing cells, FluxOR thallium flux fluorescence; stronger effect = lower value; activity change, negative = inhibition, % at 10 µM; 15% of 1,000 active;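 active means activity change at least 3 SD of negative controls below their mean in both duplicate wells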;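 further: CHO cells stably transfected with KCNQ1 and depolarized by potassium stimulus; peak minus minimum fluorescence over baseline after thallium addition; 0% = vehicle negative control and -100% = blank without thallium stimulus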
# Target sequence (P51787 whole entry, looked up): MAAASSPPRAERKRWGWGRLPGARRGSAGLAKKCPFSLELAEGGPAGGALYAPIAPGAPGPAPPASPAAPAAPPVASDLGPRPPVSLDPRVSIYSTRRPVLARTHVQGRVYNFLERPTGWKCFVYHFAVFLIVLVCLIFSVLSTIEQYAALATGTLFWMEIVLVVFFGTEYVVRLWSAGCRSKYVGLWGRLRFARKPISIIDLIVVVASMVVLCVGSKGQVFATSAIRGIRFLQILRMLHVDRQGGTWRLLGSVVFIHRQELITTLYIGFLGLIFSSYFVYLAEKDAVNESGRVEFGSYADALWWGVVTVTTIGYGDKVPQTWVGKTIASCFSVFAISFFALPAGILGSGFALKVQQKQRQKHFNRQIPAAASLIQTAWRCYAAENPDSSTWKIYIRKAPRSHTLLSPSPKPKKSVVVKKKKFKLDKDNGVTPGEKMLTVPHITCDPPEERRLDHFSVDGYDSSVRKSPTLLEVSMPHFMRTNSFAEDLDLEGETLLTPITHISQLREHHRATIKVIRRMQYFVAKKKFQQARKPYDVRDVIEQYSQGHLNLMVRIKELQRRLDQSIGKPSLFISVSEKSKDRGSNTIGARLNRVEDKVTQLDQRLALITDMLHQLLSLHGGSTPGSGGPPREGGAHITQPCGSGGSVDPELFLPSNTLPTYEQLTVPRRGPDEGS
# CHO parental ctr: KCNQ2 inhibitor counter-screen hit in parental CHO cells. shares compounds with KCNQ2 inh. activity change, % at 10 µM. thallium flux counter-screen; stronger effect = lower value. 14% of 1,000 active;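 further: 0% = vehicle negative controls with stimulus buffer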
# KCNQ2 patch conf: confirmation of rat KCNQ2 potassium channel inhibitors; calls only at 10 µM; shares compounds with KCNQ2 inh; KCNQ2-expressing cells, automated patch clamp current; 49% of 550 active; AID 588531
# Numbers without * were called inactive; i = inactive; / = no result given; + = active, no number. Rows were chosen to be rich in hits. Some 1.6% of all compounds tested hit in one or more screens of this group. Unless noted, how the calls were made is not given here.
SMILES,KCNQ2 enhance,KCNQ2 inh,KCNQ2 block conf,KCNQ1 spec,CHO parental ctr,others
C=CCC1(CC=C)CCCN1C(=O)c1cc(COc2cccc(C(F)(F)F)c2)on1,-9.5,-9.5*,-34%*,-30%*,-28%*,KCNQ2 patch conf=+
N#CCCN/N=C(\Cc1nc2ccccc2[nH]1)c1ccccc1,/,i,/,/,/,
Cc1ccc(O)c(C(=O)c2cnc3c(c2)COc2ccc(C)cc2-3)c1,-6.8,-6.8*,i,i,i,
COc1cccc(CNC(=O)CCCc2nnc3n(C)c(=O)c4sccc4n23)c1,0.15,i,/,/,/,
COc1ccc(-c2nnc(-c3ccc(F)cc3)o2)cc1,0.41,i,/,/,/,
Cc1ccc(NC(=O)c2cc(-c3ccc(C)o3)nc3ccccc23)cc1,/,i,/,/,/,
Cc1ccc(C(C)NC(=O)c2ccncc2)cc1C (stereo not given),1,i,/,/,/,
CCOc1cc(CNc2cccc3ccccc23)cc(Br)c1OCC(=O)NC(C)(C)C,-6.8,-6.8*,i,i,i,
CC1CCCC(C)N1C(=O)COC(=O)Cc1ccc(Cl)cc1 (stereo not given),/,i,/,/,/,
CCCCn1cnc2c(c(-c3ccccc3)c(-c3ccccc3)n2Cc2ccco2)c1=N,-7.6,-7.6*,-27%*,i,i,KCNQ2 patch conf=i
CCCS(=O)(=O)N1CCCC(c2nc(-c3cccc(OC)c3)no2)C1 (stereo not given),/,i,/,/,/,
COc1ccc(OCC(=O)N2CCN(c3nnc(-c4ccc(C)cc4)c4ccccc34)CC2)cc1,/,i,/,/,/,
CCOC(=O)c1c(NC(=O)CS(=O)(=O)c2cn(CC)c3ccccc23)sc2c1CCCCC2,-7,-7*,-25%*,i,i,KCNQ2 patch conf=+
CCCCn1c(NCc2ccc3c(c2)OCO3)nc2ccccc21,-8.5,-8.5*,-33%*,i,i,KCNQ2 patch conf=+
Cc1cccc(C)c1Nc1c(-c2ccccn2)nc2ccccn12,/,i,/,/,/,
O=C(CC12CC3CC(CC(C3)C1)C2)NC(Cc1ccccc1)C(=O)O (stereo not given),0.32,i,/,/,/,
Cc1ccc(CN2CCN(/N=C/c3ccc(C(=O)O)cc3)CC2)c(C)c1,-7.3,-7.3*,-26%*,i,i,KCNQ2 patch conf=+
Nc1oc2ccccc2c(=O)c1C=O,1.2,i,/,/,/,
CCN(CC)CCCN(C(=O)c1ccco1)c1nc(-c2ccc(C)cc2)cs1,/,i,/,/,/,
CCC(Oc1ccccc1)C(=O)Nc1cc(C(F)(F)F)ccc1N1CCOCC1 (stereo not given),-7,-7*,i,i,i,
O=C(c1ccc(-n2ccnc2)cc1)N1CCCC(CO)(Cc2cccc(Cl)c2)C1 (stereo not given),0.59,i,/,/,/,
CC1=CC2=NC(=O)CC(C)(C(=O)N(CC(=O)NC3CCCC3)Cc3ccccc3)N2C=C1 (stereo not given),0.02,i,/,/,/,
COC(=O)c1ccccc1S(=O)(=O)N1CCC(C(=O)OCC(=O)c2ccccc2OC)CC1,/,i,/,/,/,
CS(=O)(=O)c1ccc(C(=O)Nc2ccc(N3CCCCC3)cc2)c(Cl)c1,0.36,i,/,/,/,
O=C(CSc1ccc2nnc(CCNS(=O)(=O)c3ccccc3)n2n1)Nc1nc2ccccc2s1,2.5,i,/,/,/,
SMILES,KCNQ2 enhance,KCNQ2 inh,KCNQ2 block conf,KCNQ1 spec,CHO parental ctr,others
CCOC(=O)c1c(NC(=O)CS(=O)(=O)c2cn(CC)c3ccccc23)sc2c1CCCC2,-11,-11*,-36%*,i,i,KCNQ2 patch conf=+
COc1cc(C)c(NC(=S)NCCCN2CCOCC2)cc1OC,/,i,/,/,/,
CC(=O)c1cccc(N(C(=O)c2ccco2)C(C(=O)NC2CCCC2)c2ccccc2F)c1 (stereo not given),/,i,/,/,/,
Cc1cc(C)c2nc(-c3cccc(Cl)c3)c(C)c(C(=O)N3CCOCC3)c2c1,-8.8,-8.8*,-28%*,i,i,KCNQ2 patch conf=+
CCOc1ncccc1C(=O)NCc1ccccc1Cl,/,i,/,/,/,
Cc1cccc(C)c1OCc1cc(C(=O)N2CCC(c3ccccc3)CC2)no1,-9.2,-9.2*,-24%*,i,i,KCNQ2 patch conf=+
O=[N+]([O-])c1ccc(O)c2cccnc12,1,i,/,/,/,
CCCN(CCC)CCNC(=O)c1cc2c(-c3ccc(Cl)cc3)nn(C)c2s1,-7.3,-7.3*,-34%*,i,i,KCNQ2 patch conf=i
COC(=O)c1sc(NC(=O)c2ccco2)nc1C,0.18,i,/,/,/,
Cc1ccc2nc(Cl)c(/C=N/n3c(C)nnc3C)cc2c1,/,i,/,/,/,
O=C(Nc1nc2ccc(F)cc2s1)C1=COCCO1,/,i,/,/,/,
COc1ccc(NC(=S)N(CCCN2CCOCC2)Cc2ccco2)cc1,/,i,/,/,/,
O=S(=O)(NN=C1CCCCCC1)c1ccccc1,1.6,i,/,/,/,
CC1(C)Cc2c(cnn2-c2cccc(F)c2)C(NC(=O)c2ccc(=O)[nH]n2)C1 (stereo not given),/,i,/,/,/,
CCOC(=O)c1c(C)[nH]c(C(=O)OCC(=O)c2ccc3c(c2)NC(=O)CO3)c1C,1.6,i,/,/,/,
CC(NS(=O)(=O)c1ccc2c(c1)OCCO2)c1ccccc1 (stereo not given),0.93,i,/,/,/,
CSc1nc(Cl)c(Cc2ccc(OCC(C)C)cc2)c(N2CCOCC2)n1,-6.8,-6.8*,-24%*,i,i,KCNQ2 patch conf=i
Cc1ccc2cc(C#N)c(N3CCCN(C(=S)NCCCN(C)C)CC3)nc2c1,/,i,/,/,/,
Cc1cccc(C(=O)NNC(=S)NC(=O)c2ccccc2)c1,0.69,i,/,/,/,
CCOc1ccc(-c2cc(C(=O)Nc3ccc4c(c3)OCCO4)c3ccccc3n2)cc1,-9.1,-9.1*,i,i,i,
CSCCC(NC(=O)c1ccc(Cl)cc1)C(=O)OCC(=O)Nc1cc(Cl)ccc1C (stereo not given),-6.8,-6.8*,-26%*,i,i,KCNQ2 patch conf=+
COc1ccc(C2=NN(C(=O)CSc3ncccn3)C(c3ccc(C)cc3)C2)cc1 (stereo not given),1.9,i,/,/,/,
Cc1cc(C(C)(C)C)oc1C(=O)N(CC(=O)NC1CCCC1)c1ccc(F)cc1,/,i,/,/,/,
CCCc1cc(C(=O)N(C2CCCCC2)C2CCCCC2)no1,-7.4,-7.4*,i,i,i,
COc1ccc(C)cc1NC(=O)C(Sc1nncn1C)c1ccccc1 (stereo not given),/,i,/,/,/,
SMILES,KCNQ2 enhance,KCNQ2 inh,KCNQ2 block conf,KCNQ1 spec,CHO parental ctr,others
Cc1cc(CN2CCOCC2)c(O)c(C2(C)CCCCC2)c1,-7.2,-7.2*,-19%*,i,i,KCNQ2 patch conf=i
NC(=O)c1nsc(C(=O)N(c2ccc3c(c2)OCO3)C(C(=O)NCC2CCCO2)c2ccc(F)cc2)c1N (stereo not given),/,i,/,/,/,
COC(=O)Cn1cc(S(=O)(=O)NCc2ccc(C)cc2)c2cc([N+](=O)[O-])ccc21,1.4,i,/,/,/,
Cc1noc(/C=C/N(C)C)c1S(=O)(=O)N1CCCC(C(=O)Nc2ccc(F)cc2F)C1 (stereo not given),1.6,i,/,/,/,
CCc1sc(C(=O)Nc2ccccc2N2CCOCC2)cc1C,-7.3,-7.3*,-18%*,i,i,
CN(C)c1ccc(Nc2cc(Cl)ncn2)cc1,0.71,i,/,/,/,
O=C(COC(=O)c1c(Cl)cccc1Cl)Nc1cc(Cl)ccc1Oc1ccccc1,/,i,/,/,/,
Cc1ccc(C)c(N=C2CCCN2Cc2ccccc2)c1C#N,-7.3,-7.3*,i,i,i,
Cc1nccn1CC(=O)N/N=C/c1cccc(O)c1,/,i,/,/,/,
O=C(c1cc2ccccc2o1)N(Cc1ccco1)Cc1cccs1,-12,-12*,-41%*,-40%*,-32%*,KCNQ2 patch conf=i
On1c(-c2ccccc2)nc2ccc(Cl)cc21,/,i,/,/,/,
